From PubChem BioAssay AID620 (Sanford-Burnham Center for Chemical Genomics, 2007)
Out of some 87,000 compounds screened, about 360 (0.41%) were called active. What follows is part of a selection rich in actives, with near analogues and random picks from the rest. Unmarked numbers belong to inactive results. Cut-off read from the data, not from the text of the source: active = cytotoxicity above about 50%; inactive = the rest.

Assay: HT1080 cell viability loss – fluorescence readout (AID 620);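 note: cells exposed to compound overnight then 4 h with Alamar Blue; 0% = vehicle DMSO and 100% = killing control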
Details: at 10 µM, active compounds read high

| Structure (SMILES) | cytotoxicity |
| --- | --- |
| COC(=O)c1cc(NS(=O)(=O)c2ccc(OC)c(OC)c2)ccc1Cl | 3.3% |
| CC1CCCCC1NC(=O)CSc1nncs1 (stereo not drawn) | -0.9% |
| CCN(CC)c1ccc2cc(-c3nc4ccccc4n3C)c(=O)oc2c1 | 62% (active) |
| CNC(=S)NN(c1ccccc1)c1ccccc1 | 30.1% |
| CCN1C(=C2C(=O)c3ccccc3C2=O)C=Cc2ccccc21 | 12.1% |
| Cn1c(SCC(=O)NCCNC(=O)CSc2nnc(C(F)(F)F)n2C)nnc1C(F)(F)F | 5.9% |
| CCn1c(SCC(=O)O)nnc1C1CCCCC1 | 3.3% |
| COc1ccc(NC(=O)CC(=O)Nc2ccc(OC)cc2OC)c(OC)c1 | -3.5% |
| COC(=O)c1ccc(Oc2cc(C)nc(SC)n2)cc1 | 48.5% |
| CCN(CC)C(=O)CN(C#N)c1nc(NC(C)C)nc(NC(C)C)n1 | -2% |
| COc1ccccc1N1CCN(c2nc(C)nc3c2oc2ccccc23)CC1 | 74.7% (active) |
| CN(C)c1ccc(C(=O)c2ccc(O)cc2O)cc1 | 3.6% |
| COc1ccccc1-c1nnc2sc(-c3ccc(N(C)C)cc3)nn12 | 33.1% |
| O=C(Nc1nccs1)c1ccc(S(=O)(=O)NCC2CCCCC2)cc1 | -11.1% |
| Nc1ccc2nc(-c3ccccn3)[nH]c2c1 | 18.5% |
| CN1CC=C2C(C#N)=C(N)C(C#N)(C#N)[C@H](c3ccoc3)[C@H]2C1 | -7.5% |
| C(=C\c1ccccc1)/CSc1nnc(-c2ccccc2)n1Cc1ccco1 | 53.5% (active) |
| Cc1ccc(NS(=O)(=O)c2ccccc2Cl)c2c1CC(C)(C)O2 | 62.3% (active) |
| Cc1cc2c(N)cccc2nn1 | -9.9% |
| O=C(Nc1ccc(N2CCOCC2)cc1)c1cc2ccccc2o1 | 1.6% |
| Cc1ccccc1-n1c(SCC(=O)N2CCOCC2)nc(O)cc1=O | 3.4% |

| Structure (SMILES) | cytotoxicity |
| --- | --- |
| C[C@@H](NC(=O)c1coc(=O)c(Br)c1)c1ccccc1 | 2.9% |
| COc1ccc(C)c(S(=O)(=O)Nc2ccc(OCC(=O)O)cc2)c1 | -3.4% |
| CCCCCOc1ccc(Br)cc1/C(C)=N/NC1=NCCN1 | 74.8% (active) |
| CCC(=O)Nc1nonc1-c1nc2ccccc2n1Cc1ccc(Cl)c(Cl)c1 | -2.7% |
| Cc1ccccc1S(=O)(=O)Cc1ccc(C(=O)N2CC(C)CC(C)C2)o1 (stereo not drawn) | -14.1% |
| CN(C)c1ccc2c(c1)OC(N)=C(C#N)C2c1cccc(F)c1 (stereo not drawn) | 56% (active) |
| CC1(C)CC(=O)C=C(NCCN2CCN(C(=O)Nc3ccc(Cl)cc3)CC2)C1 | -6.1% |
| COC1=C(OC)c2ccccc2C(C(=O)O)N/C1=C(/C)Nc1ccncc1 (stereo not drawn) | -1% |
| COc1cc(C2C3=C(Nc4ncnn42)c2ccccc2CC3)cc(OC)c1OC (stereo not drawn) | 63.8% (active) |
| CCOC(=O)c1c(C)sc2c1N(C(=O)CN1CCOCC1)c1cc(Cl)ccc1S2 | 12.4% |
| Cc1ccc(C)c(CN2C(=O)C3(OCCCO3)c3ccccc32)c1 | -5.2% |
| Cc1ncc(S(=O)(=O)c2ccc(Cl)cc2)c(-c2ccccc2)n1 | 18.2% |
| Cc1ccccc1NS(=O)(=O)c1cc(S(C)(=O)=O)ccc1Cl | -10.1% |
| CN1CC[n+]2c(CN3C(=O)c4ccccc4C3=O)csc21 | 15.5% |
| Cc1ccc(NC2=NCC(=O)N2Cc2ccccc2)c(C)c1 | -14.9% |
| Clc1cccc(-c2nnc(SC/C=C/c3ccccc3)n2Cc2ccco2)c1 | -0.5% |
| CCOc1ccccc1NS(=O)(=O)c1cccs1 | 56.5% (active) |
| CCOCC(=O)Nc1nnc(COc2ccc(Cl)cc2)s1 | 17.8% |
| COc1ccc(C2=NOC(C(=O)NCc3cccs3)C2)cc1 (stereo not drawn) | 7.4% |
| CC(C)c1ccc(NC(=S)NCc2cccs2)cc1 | -17.4% |
| CCOC(=O)c1[nH]c(C)c(C(=O)NCc2ccc(C)cc2)c1C | -8.9% |

| Structure (SMILES) | cytotoxicity |
| --- | --- |
| CCC(C)NS(=O)(=O)c1ccc(-c2csnn2)s1 (stereo not drawn) | -2.6% |
| O=C(Nc1cccc(-c2cnc3ccccc3n2)c1)c1ccco1 | -2.2% |
| COc1ccc(OCCSc2nnc3sc4ccccc4n23)cc1 | -2.4% |
| OCCN1CCN(Cc2cc(Cl)c3cccnc3c2O)CC1 | -4.1% |
| CCOC(=O)c1[nH]c(C)c(C(=O)Nc2ccc(C)cc2C)c1C | 52.7% (active) |
| CN(C)S(=O)(=O)c1cccc(-c2nnc(-c3ccccc3)o2)c1 | -8% |
| CC(=O)Nc1ccc2c(c1)nc(CN1CCCC1)n2C | -8.7% |
| CCc1cccc(CC)c1NC(=O)CSc1nnc(C(C)C)n1CC | 0.9% |
| COc1ccc(C(=O)n2nc(-c3ccco3)nc2N)cc1 | 25.6% |
| Cc1ccc(NC(=O)/C(C#N)=C/c2cccs2)c(C)c1 | -7.9% |
| Cc1cc(=O)[nH]c(-n2nc(C)cc2C)n1 | -0.8% |
| CO/N=C\C(=N\Nc1ccc(OC)cc1)C(=O)c1ccccc1 | -0.7% |
| COc1cccc(C2=NOC(C(=O)NCc3cccs3)C2)c1 (stereo not drawn) | -1.8% |
| COC(=O)c1ccc(OC(=O)c2ccc(OC)c(OC)c2)c(OC)c1 | -8% |
| CCOc1cc(N2CCOCC2)c(OCC)cc1NC(=O)CCS(=O)(=O)c1ccc(Cl)cc1 | 6.9% |
| CSc1nc2ccc(S(=O)(=O)N(C)C)cc2s1 | -0.9% |
| O=C(CSc1nnc(-c2ccccn2)n1Cc1ccccc1)Nc1ccc2c(c1)OCO2 | 3.3% |
| Oc1ccc(Nc2nc(-c3ccc(O)cc3)cs2)cc1 | 2.8% |
| CCOc1ccc2nc(-c3ccccc3)[nH]c2c1 | 66.7% (active) |
| c1ccc(Nc2ccccn2)cc1 | -6.8% |
| CSCCOC(=O)c1[nH]c2c(c1C)C(=O)CC(c1ccco1)C2 (stereo not drawn) | 62.4% (active) |
